Where “and” joins values, the source holds several entries; their conditions need not be identical. Equal values may be shown once.

Tyrosine-protein kinase FRK (Homo sapiens), sequence (P42685 whole entry): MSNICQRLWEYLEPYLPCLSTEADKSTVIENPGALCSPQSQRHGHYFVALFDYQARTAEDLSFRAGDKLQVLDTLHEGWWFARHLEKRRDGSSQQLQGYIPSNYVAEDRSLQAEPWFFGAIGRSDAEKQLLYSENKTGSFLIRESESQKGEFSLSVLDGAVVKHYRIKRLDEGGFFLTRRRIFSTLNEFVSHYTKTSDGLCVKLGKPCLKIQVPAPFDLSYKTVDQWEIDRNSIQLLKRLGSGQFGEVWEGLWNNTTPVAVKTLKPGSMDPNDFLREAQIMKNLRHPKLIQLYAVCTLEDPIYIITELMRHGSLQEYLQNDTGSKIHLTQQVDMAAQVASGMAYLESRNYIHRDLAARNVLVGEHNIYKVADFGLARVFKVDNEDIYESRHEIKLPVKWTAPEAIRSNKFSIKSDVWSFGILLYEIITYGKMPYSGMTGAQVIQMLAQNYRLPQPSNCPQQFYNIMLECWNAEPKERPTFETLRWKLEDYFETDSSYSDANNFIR

For the first assay, the target named is Platelet-derived growth factor receptor beta (Homo sapiens) (UniProt P09619). The following applies: at 1 µM.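 Further: each value is a mean percent inhibition.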
Platelet-derived growth factor receptor beta (Homo sapiens), sequence (P09619 whole entry): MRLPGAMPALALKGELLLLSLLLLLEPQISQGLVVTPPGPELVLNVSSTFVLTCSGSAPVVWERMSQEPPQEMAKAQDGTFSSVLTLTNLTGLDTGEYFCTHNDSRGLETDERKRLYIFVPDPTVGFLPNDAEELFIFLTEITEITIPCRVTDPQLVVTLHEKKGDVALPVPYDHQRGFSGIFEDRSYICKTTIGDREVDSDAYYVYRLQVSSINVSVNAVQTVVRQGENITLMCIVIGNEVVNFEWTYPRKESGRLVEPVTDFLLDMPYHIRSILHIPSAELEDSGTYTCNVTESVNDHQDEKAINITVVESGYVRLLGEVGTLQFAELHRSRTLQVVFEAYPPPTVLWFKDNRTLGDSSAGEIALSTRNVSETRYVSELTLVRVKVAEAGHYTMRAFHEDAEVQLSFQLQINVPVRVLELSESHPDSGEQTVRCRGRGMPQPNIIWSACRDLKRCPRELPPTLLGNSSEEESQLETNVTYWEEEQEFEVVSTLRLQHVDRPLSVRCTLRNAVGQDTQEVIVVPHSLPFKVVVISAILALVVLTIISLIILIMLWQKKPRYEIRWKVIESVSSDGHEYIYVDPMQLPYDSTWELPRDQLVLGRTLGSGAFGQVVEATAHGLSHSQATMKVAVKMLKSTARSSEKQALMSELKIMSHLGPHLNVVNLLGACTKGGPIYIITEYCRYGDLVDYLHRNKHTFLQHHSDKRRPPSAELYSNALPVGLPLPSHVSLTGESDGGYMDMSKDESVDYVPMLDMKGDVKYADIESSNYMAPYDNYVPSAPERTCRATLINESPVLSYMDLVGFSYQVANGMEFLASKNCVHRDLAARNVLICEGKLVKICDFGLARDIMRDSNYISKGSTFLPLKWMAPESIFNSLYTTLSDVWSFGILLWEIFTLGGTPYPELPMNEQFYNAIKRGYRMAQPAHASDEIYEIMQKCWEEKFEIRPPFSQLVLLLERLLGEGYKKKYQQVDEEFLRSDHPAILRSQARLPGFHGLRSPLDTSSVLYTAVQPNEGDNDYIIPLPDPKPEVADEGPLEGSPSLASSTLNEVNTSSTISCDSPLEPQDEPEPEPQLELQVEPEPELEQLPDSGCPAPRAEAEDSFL
Regarding `COc1cc(Nc2ncc(-c3ccccc3)o2)cc(OC)c1`, the inhibition was determined as 62.9%.
For the compound `Fc1ccc(Nc2nccc(-c3c(-c4ccc(C(F)(F)F)cc4)nn4ncccc34)n2)cc1F`, the inhibition worked out at 3.62%.
On to `COc1cc(N2CCN(C(C)C)CC2)ccc1Nc1nc(Nc2cccc(F)c2C(=O)O)c2cc[nH]c2n1`, for which the inhibition was 6.82%.
For the compound `CC1(C)CC(n2cnc(-c3ccc(F)cc3)c2-c2ccnc(N)n2)CC(C)(C)N1`, the inhibition stood at 5.35%.
With `COc1cccc(Nc2nccc(-c3cnn4ncccc34)n2)c1`, the inhibition is 70%.
On the same count and under the same terms, for `COc1ccc(-c2nn3ncccc3c2-c2ccnc(Nc3ccc(F)c(F)c3)n2)cc1` the value was 15.3%; for `CNC(=O)c1cncc(/C=C/c2ccccc2C)c1`, 20.1%; for `Cn1c(-c2nonc2N)nc2cnccc21`, 6.81%.
Turning to `Nc1ncnc2occ(-c3ccc(NC(=O)Nc4cc(C(F)(F)F)ccc4F)cc3)c12`, the inhibition was 86.7% and 81.4%.
With `CCOc1ccc2c(-c3ccnc(Nc4cc(OC)cc(C(F)(F)F)c4)n3)cnn2n1`, the inhibition is 29.3%.
Still for that read-out and setting: for `O=C1Nc2ccccc2/C1=C1\CCc2cc(O)ccc21` the value was 47.9%; for `O=C(O[C@H]1CN[C@H](C#Cc2cc3ncnc(Nc4ccc5c(ccn5Cc5cc(F)ccc5F)c4)c3s2)C1)N1CCOCC1`, 7.68%.
On the same count and under the same terms, the value for `CS(=O)(=O)CCNCc1ccc(-c2ccc3ncnc(Nc4ccc(OCc5cccc(C(F)(F)F)c5)cc4)c3c2)o1` was 13.6%; that for `N#Cc1cccc(Nc2ncc(-c3ccccc3)o2)c1` was 26.1%.
In the case of `N#Cc1ccc2c(-c3ccnc(NC4CC4)n3)c(-c3ccc(F)cc3)nn2c1`, the inhibition amounted to 16.8%.
On the same count and under the same terms, the value for `CNC(=O)c1sc(-n2cnc3cc(OC)c(OC)cc32)cc1OCc1ccccc1C(F)(F)F` was 44.2%.

Another assay addresses Tyrosine-protein kinase FRK (Homo sapiens) (UniProt P42685). The following applies: at 0.1 µM.
`COc1ccc(Nc2ncc(-c3ccccc3)o2)cc1OC`: the inhibition is -0.09%.
Same read-out and setting: for `CCS(=O)(=O)c1ccc(OC)c(Nc2ncc(-c3cccc(C(C)=O)c3)o2)c1` the value was 3.25%; for `CS(=O)(=O)Nc1ccc(-c2ccc3c(NC(=O)C4CC4)n[nH]c3c2)cc1`, 1.21%; for `CS(=O)(=O)CCNCc1ccoc1-c1ccc2ncnc(Nc3ccc(OCc4ccccc4)cc3)c2c1`, -0.85%.
Turning to `NS(=O)(=O)c1ccc(N/N=C2\C(=O)Nc3ccc(C(=O)NCc4ccncc4)cc32)cc1`, the inhibition stood at 1.15%.
On the same count and under the same terms, the value for `CN1CCC(C(=O)Nc2n[nH]c3nc(-c4ccc(O)cc4)c(Br)cc23)CC1` was 1.77% and -0.83%; that for `CN1CCN(Cc2ccc(-c3cc4ncnc(Nc5ccc(OCc6cccc(F)c6)c(Cl)c5)c4s3)o2)CC1` was 2.16% and 3.11%; that for `COc1cc2c(cc1Nc1nc(Nc3cccc(F)c3C(N)=O)c3cc[nH]c3n1)N(C(=O)CN1CCN(C(C)C)CC1)CC2` was 0.37%.
The same measure, in the same setting: for `COc1cccc(-n2ncc3c(N/N=C/c4ccc(C(=O)NCCN(C)C)cc4)ncnc32)c1` the value was 3.91%.
On the same count and under the same terms, for `CN(c1ccc(NC(=O)NCCN2CCOCC2)cc1)c1ccnc(Nc2ccc(CS(C)(=O)=O)cc2)n1` the value was 1.69%; for `Cc1nnc(-c2cccc(-c3ccc(C(=O)NCC4CC4)cc3)c2)o1`, 1.96%.
For `Cc1cc(O)cc(C)c1/C=C/c1cncc(C(N)=O)c1`, the inhibition came to 2.65%.
Consider `FC(F)(F)CNc1nccc(-c2cnn3ncccc23)n1`, for which the inhibition was determined as 1.82%.
As to `NC(=O)c1ccc2c(-c3ccnc(NCCCO)n3)c(-c3ccc(F)cc3)nn2c1`, the inhibition is 4.1%.
Same read-out and setting: the value for `COc1ccc2ncn(-c3cc(O[C@H](C)c4ccccc4C(F)(F)F)c(C(N)=O)s3)c2c1` was -0.74%; that for `COc1cc(Nc2ncc(-c3ccccc3)o2)cc(OC)c1` was 0.8%.
Same read-out and setting: for `Fc1ccc(Nc2nccc(-c3c(-c4ccc(C(F)(F)F)cc4)nn4ncccc34)n2)cc1F` the value was 0.45%; for `COc1cc(N2CCN(C(C)C)CC2)ccc1Nc1nc(Nc2cccc(F)c2C(=O)O)c2cc[nH]c2n1`, 4.04%; for `CC1(C)CC(n2cnc(-c3ccc(F)cc3)c2-c2ccnc(N)n2)CC(C)(C)N1`, 0.92%.
Take `COc1cccc(Nc2nccc(-c3cnn4ncccc34)n2)c1`: the inhibition was 0.08%.
Regarding `COc1ccc(-c2nn3ncccc3c2-c2ccnc(Nc3ccc(F)c(F)c3)n2)cc1`, the inhibition was determined as 0.7%.
As to `CNC(=O)c1cncc(/C=C/c2ccccc2C)c1`, the inhibition was found to be 1.01%.
Take `Cn1c(-c2nonc2N)nc2cnccc21`: the inhibition stood at 0.98%.
On the same count and under the same terms, the value for `Nc1ncnc2occ(-c3ccc(NC(=O)Nc4cc(C(F)(F)F)ccc4F)cc3)c12` was 2.63% and 2.3%; that for `CCOc1ccc2c(-c3ccnc(Nc4cc(OC)cc(C(F)(F)F)c4)n3)cnn2n1` was -0.17%; that for `O=C1Nc2ccccc2/C1=C1\CCc2cc(O)ccc21` was 2.6%.
For `O=C(O[C@H]1CN[C@H](C#Cc2cc3ncnc(Nc4ccc5c(ccn5Cc5cc(F)ccc5F)c4)c3s2)C1)N1CCOCC1`, the inhibition turned out to be 3.08%.
Consider `CS(=O)(=O)CCNCc1ccc(-c2ccc3ncnc(Nc4ccc(OCc5cccc(C(F)(F)F)c5)cc4)c3c2)o1`, for which the inhibition is 2.67%.
The same measure, in the same setting: the value for `N#Cc1cccc(Nc2ncc(-c3ccccc3)o2)c1` was 0.92%; that for `N#Cc1ccc2c(-c3ccnc(NC4CC4)n3)c(-c3ccc(F)cc3)nn2c1` was 1.44%; that for `CNC(=O)c1sc(-n2cnc3cc(OC)c(OC)cc32)cc1OCc1ccccc1C(F)(F)F` was 1.48%.

The next assay has the same target. The settings on record: at 1 µM.
For the compound `COc1ccc(Nc2ncc(-c3ccccc3)o2)cc1OC`, the inhibition came out at 4.33%.
Same read-out and setting: the value for `CCS(=O)(=O)c1ccc(OC)c(Nc2ncc(-c3cccc(C(C)=O)c3)o2)c1` was 14.2%.
Same read-out and setting: the value for `CS(=O)(=O)Nc1ccc(-c2ccc3c(NC(=O)C4CC4)n[nH]c3c2)cc1` was 1.03%; that for `CS(=O)(=O)CCNCc1ccoc1-c1ccc2ncnc(Nc3ccc(OCc4ccccc4)cc3)c2c1` was 0.98%; that for `NS(=O)(=O)c1ccc(N/N=C2\C(=O)Nc3ccc(C(=O)NCc4ccncc4)cc32)cc1` was 0.41%.
On the same count and under the same terms, the value for `CN1CCC(C(=O)Nc2n[nH]c3nc(-c4ccc(O)cc4)c(Br)cc23)CC1` was 2.31% and 3.98%; that for `CN1CCN(Cc2ccc(-c3cc4ncnc(Nc5ccc(OCc6cccc(F)c6)c(Cl)c5)c4s3)o2)CC1` was 3.13% and 4.91%.
In the case of `COc1cc2c(cc1Nc1nc(Nc3cccc(F)c3C(N)=O)c3cc[nH]c3n1)N(C(=O)CN1CCN(C(C)C)CC1)CC2`, the inhibition is 1.24%.
As for `COc1cccc(-n2ncc3c(N/N=C/c4ccc(C(=O)NCCN(C)C)cc4)ncnc32)c1`, the inhibition was determined as 12.2%.
On the same count and under the same terms, the value for `CN(c1ccc(NC(=O)NCCN2CCOCC2)cc1)c1ccnc(Nc2ccc(CS(C)(=O)=O)cc2)n1` was 0.89%; that for `Cc1nnc(-c2cccc(-c3ccc(C(=O)NCC4CC4)cc3)c2)o1` was 3.45%.
With `Cc1cc(O)cc(C)c1/C=C/c1cncc(C(N)=O)c1`, the inhibition amounted to 14.2%.
Turning to `FC(F)(F)CNc1nccc(-c2cnn3ncccc23)n1`, the inhibition amounted to 1.72%.
Same read-out and setting: the value for `NC(=O)c1ccc2c(-c3ccnc(NCCCO)n3)c(-c3ccc(F)cc3)nn2c1` was 3.97%; that for `COc1ccc2ncn(-c3cc(O[C@H](C)c4ccccc4C(F)(F)F)c(C(N)=O)s3)c2c1` was 1.39%.
On the same count and under the same terms, for `COc1cc(Nc2ncc(-c3ccccc3)o2)cc(OC)c1` the value was 4.62%; for `Fc1ccc(Nc2nccc(-c3c(-c4ccc(C(F)(F)F)cc4)nn4ncccc34)n2)cc1F`, 0.39%.
The same measure, in the same setting: the value for `COc1cc(N2CCN(C(C)C)CC2)ccc1Nc1nc(Nc2cccc(F)c2C(=O)O)c2cc[nH]c2n1` was 4.07%; that for `CC1(C)CC(n2cnc(-c3ccc(F)cc3)c2-c2ccnc(N)n2)CC(C)(C)N1` was 1.66%.
For the compound `COc1cccc(Nc2nccc(-c3cnn4ncccc34)n2)c1`, the inhibition amounted to 4.45%.
With `COc1ccc(-c2nn3ncccc3c2-c2ccnc(Nc3ccc(F)c(F)c3)n2)cc1`, the inhibition was 2.26%.
As for `CNC(=O)c1cncc(/C=C/c2ccccc2C)c1`, the inhibition turned out to be 1.8%.
With `Cn1c(-c2nonc2N)nc2cnccc21`, the inhibition amounted to 1.06%.
In the case of `Nc1ncnc2occ(-c3ccc(NC(=O)Nc4cc(C(F)(F)F)ccc4F)cc3)c12`, the inhibition is 19.1% and 11.8%.
Same read-out and setting: the value for `CCOc1ccc2c(-c3ccnc(Nc4cc(OC)cc(C(F)(F)F)c4)n3)cnn2n1` was -0.61%.
The same measure, in the same setting: for `O=C1Nc2ccccc2/C1=C1\CCc2cc(O)ccc21` the value was 3.64%; for `O=C(O[C@H]1CN[C@H](C#Cc2cc3ncnc(Nc4ccc5c(ccn5Cc5cc(F)ccc5F)c4)c3s2)C1)N1CCOCC1`, 2.35%.
Still for that read-out and setting: for `CS(=O)(=O)CCNCc1ccc(-c2ccc3ncnc(Nc4ccc(OCc5cccc(C(F)(F)F)c5)cc4)c3c2)o1` the value was 3.25%.
In the case of `N#Cc1cccc(Nc2ncc(-c3ccccc3)o2)c1`, the inhibition amounted to 3.54%.
Turning to `N#Cc1ccc2c(-c3ccnc(NC4CC4)n3)c(-c3ccc(F)cc3)nn2c1`, the inhibition came out at 0.3%.
In the case of `CNC(=O)c1sc(-n2cnc3cc(OC)c(OC)cc32)cc1OCc1ccccc1C(F)(F)F`, the inhibition is 3.75%.

By inhibition is commonly meant the drop in the measured response relative to a control, in per cent.
